Results reported in PubChem BioAssay.
Activity calls are given as the source filed them.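 The calls were made as follows, unless noted: active = fluorescence slope after compound addition differing from the mean of all screened samples at 99.7% confidence, in either direction; inactive = the rest.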

Legend:
[1] = inhibitors of TNFa-induced NFkB p65 translocation, primary screen, imaging, HUVEC, MLSMR starter and 10KST1 sets (AID 438;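 active = inhibition above 20% together with a positive visual image hit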;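 also: compound added about 3h40 before a 20 min TNFalpha stimulation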;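 as to inhibition: signal is the nuclear over cytoplasmic p65 intensity ratio per well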); conditions: HUVEC TNFa-induced p65 nuclear translocation; cell count: measured here: nuclei count (cytotoxicity indicator), at 2.08 µM; inhibition: at 2 µM, stronger effect = higher value, 0% TNFa-plus-vehicle, 100% no-TNFa wells
[2] = inhibitors of mutant huntingtin aggregation, primary screen, imaging, exon1htt(103Q)mCFP cells, high-content imaging (AID 483;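 active = visual image review flags a hit and inhibition of aggregation exceeds 20%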;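 also: compound exposure lasted 3 days before fixation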;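 as to nuclei count: percent of the per-plate median nuclei count of sample wells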); conditions: exon1htt(103Q)mCFP cell line, aggregate imaging, at 2 µM; inhibition of aggregation: stronger effect = higher value; nuclei count: measured here: cell count, toxicity
[3] = inhibitors of E-selectin induction by TNFa, primary screen, imaging, HUVEC, immunofluorescence, MLSMR starter and 10KST1 sets (AID 487;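 active = visually confirmed hit in the image check and inhibition above 20%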;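 as to inhibition: signal is fraction of cell area covered by stained E-selectin grains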;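 as to nuclei count: 100% = median nuclei count of all wells on the same plate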); conditions: HUVEC TNFalpha-induced E-selectin immunofluorescence imaging, at 2 µM; inhibition: stronger effect = higher value; nuclei count: measured here: cell number, toxicity
[4] = target: Voltage-gated potassium channel subunit beta-2 (Rattus norvegicus) (UniProt P62483); assay: KvBeta enzyme negative modulators, primary screen, biochemical, NADPH fluorescence (AID 622;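 active = fluorescence slope higher than the sample average by over 3 SD, cut at about -0.22 in these data, passing the limit was not always enough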;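 also: slope of raw intensity against log time taken from 70 to 1610 s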); conditions: recombinant KvBeta, 4-cyanobenzaldehyde reduction, at 10 µM, stronger effect = higher value
Sequence of Voltage-gated potassium channel subunit beta-2 (Rattus norvegicus) (P62483 whole entry, looked up): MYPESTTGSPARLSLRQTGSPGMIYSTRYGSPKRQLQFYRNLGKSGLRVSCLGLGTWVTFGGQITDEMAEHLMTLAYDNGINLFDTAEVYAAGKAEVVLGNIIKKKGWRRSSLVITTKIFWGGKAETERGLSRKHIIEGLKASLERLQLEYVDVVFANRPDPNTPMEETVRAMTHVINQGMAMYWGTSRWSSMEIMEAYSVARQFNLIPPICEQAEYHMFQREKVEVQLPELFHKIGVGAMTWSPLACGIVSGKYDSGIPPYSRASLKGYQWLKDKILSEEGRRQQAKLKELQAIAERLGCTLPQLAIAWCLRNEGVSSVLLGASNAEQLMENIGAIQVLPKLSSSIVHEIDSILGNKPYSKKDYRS

[5] = target: Voltage-gated potassium channel subunit beta-2 (Rattus norvegicus) (UniProt P62483); assay: KvBeta positive modulators, primary screen, biochemical, NADPH fluorescence (AID 623;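 active = NADPH fluorescence slope more negative than the mean of all samples by about 3 SD, 99.7% confidence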;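 also: fluorescence intensity change per second fitted from 20 to 320 s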); conditions: Recombinant KvBeta, NADPH fluorescence decrease slope, 10 min; at 10 µM; stronger effect = lower value
[6] = target: Alpha-2C adrenergic receptor (Homo sapiens) (UniProt P18825); assay: modulators of alpha2C/GIRK thallium flux, primary screen, cell-based, HEK293 alpha2C/GIRK1/2 (AID 624); conditions: thallium flux BTC fluorescence, at 10 µM, actives lie on both sides;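 also: slope of fluorescence ratio to pre-addition baseline per second over 15 to 24 s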
Sequence of Alpha-2C adrenergic receptor (Homo sapiens) (P18825 whole entry, looked up): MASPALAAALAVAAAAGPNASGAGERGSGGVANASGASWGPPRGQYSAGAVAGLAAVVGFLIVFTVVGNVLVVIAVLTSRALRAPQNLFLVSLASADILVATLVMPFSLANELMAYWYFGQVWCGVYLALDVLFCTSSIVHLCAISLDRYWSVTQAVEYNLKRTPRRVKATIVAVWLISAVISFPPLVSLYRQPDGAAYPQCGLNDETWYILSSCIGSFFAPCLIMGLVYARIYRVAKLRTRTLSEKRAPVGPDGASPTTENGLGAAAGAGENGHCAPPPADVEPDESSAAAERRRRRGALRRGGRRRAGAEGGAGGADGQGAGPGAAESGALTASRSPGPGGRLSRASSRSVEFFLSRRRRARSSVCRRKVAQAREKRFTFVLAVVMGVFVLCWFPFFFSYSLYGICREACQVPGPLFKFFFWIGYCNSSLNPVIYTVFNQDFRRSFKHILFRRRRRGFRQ

[7] = inhibitors of Sendai virus-induced IRF3 signaling, primary screen, TLR/RLR signaling modifier project, cell-based, Sendai virus stimulus, luciferase, 10K MLSCN set (AID 602276;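 active = inhibition at or above 50% at 10 µM; inactive = inhibition below 50%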;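 also: firefly luciferase from ISG56 promoter only with Renilla not read in this screen; 0% = Sendai virus plus DMSO and 100% = medium plus DMSO without virus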); conditions: HEK293 RL24 IRF3 luciferase reporter, at 10 µM, stronger effect = higher value
[8] = inhibitors of poly I:C-induced TLR3 signaling, primary screen, cell-based, poly I:C stimulus, luciferase, 10K MLSCN set (AID 602277;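 active = inhibition of the reporter signal at or above 50%; inactive = inhibition below 50%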); conditions: HEK293-TLR3 RL24 IRF3 luciferase reporter, at 10 µM, stronger effect = higher value

SMILES | cell count [1] | inhibition [1] | inhibition of aggregation [2] | nuclei count [2] [%] | inhibition [3] | nuclei count [3] [%] | fluorescence slope [4] | NADPH fluorescence slope [5] | slope [6] | inhibition [7] | inhibition [8]
O=C(CN(CCc1ccccc1)C(=O)CNS(=O)(=O)c1ccccc1)NCC1CCCO1 (stereo not drawn) | 322 | 11.7% (inactive) | -13.1% (inactive) | 99.8 | -46.7% (inactive) | 109 | -0.481 (inactive) | 2e-05 (inactive) | 0.0066 (inactive) | -8.2% (inactive) | 13.9% (inactive)
OC1C[N+]2(CCCCC2)C1 | 278 | 9.3% (inactive) | -10.6% (inactive) | 104 | 62.9% (active) | 111 | -0.497 (inactive) | -5.4e-05 (inactive) | 0.00461 (inactive) | 11.5% (inactive) | 10.3% (inactive)
CCC(C)NC(=O)CC1Oc2ccc(C)cc2NC1=O (stereo not drawn) | 585 | -2% (inactive) | 9.7% (inactive) | 100 | -116% (inactive) | 126 | -0.56 (inactive) | -1.5e-05 (inactive) | 0.00629 (inactive) | 2.24% (inactive) | 22.9% (inactive)
CC(CCc1ccccc1)NC(=O)C1CCCN(c2nnc(-n3cccc3)s2)C1 (stereo not drawn) | 585 | 5.8% (inactive) | -2.5% (inactive) | 99.3 | -42.8% (inactive) | 102 | -0.57 (inactive) | -3.2e-05 (inactive) | 0.00444 (inactive) | 8.13% (inactive) | 18.5% (inactive)
c1ccc(-c2nn3c(Cn4nnc5ccccc54)nnc3s2)nc1 | 574 | 2.1% (inactive) | 3.4% (inactive) | 103 | 13.7% (inactive) | 82.3 | -0.425 (inactive) | -2.3e-05 (inactive) | 0.0044 (inactive) | -11.7% (inactive) | -3.15% (inactive)
CCN(CC)CCn1c2ccccc2c2nc(C)sc21 | 613 | -3.3% (inactive) | -5% (inactive) | 98.7 | 34% (inactive) | 86.3 | -0.622 (inactive) | -3.9e-06 (inactive) | 0.00718 (inactive) | 16.1% (inactive) | 21.2% (inactive)
Cc1[nH]nc2c1C(=O)CC(C)(C)C2 | 416 | -4.9% (inactive) | -16.7% (inactive) | 118 | -24.4% (inactive) | 117 | -0.347 (inactive) | -1.7e-05 (inactive) | 0.0065 (inactive) | -3.34% (inactive) | 17.1% (inactive)
CCC(=O)Nc1ccc2nc(SCC(=O)N3CCCC3)sc2c1 | 709 | -23.3% (inactive) | -2.1% (inactive) | 102 | -56.1% (inactive) | 122 | -0.503 (inactive) | -2.8e-05 (inactive) | 0.00507 (inactive) | -25.3% (inactive) | -44.2% (inactive)
Cn1c(=O)cc(OCCCC(=O)Nc2ccc3c(c2)OCCO3)c2ccccc21 | 361 | -3.3% (inactive) | -4.7% (inactive) | 101 | -8.1% (inactive) | 113 | -0.511 (inactive) | -1.4e-05 (inactive) | 0.00629 (inactive) | -5.46% (inactive) | -1.3% (inactive)
COc1ccc(C(=O)NCc2ccccc2OC)cc1 | 590 | -0.6% (inactive) | -15.5% (inactive) | 107 | -25.9% (inactive) | 111 | -0.47 (inactive) | -0.000293 (inactive) | 0.00583 (inactive) | -2.6% (inactive) | -7.58% (inactive)
O=C(CCN1C(=O)COc2ccccc21)NCCCN1CCN(c2ccccc2F)CC1 | 660 | -7.1% (inactive) | -1.6% (inactive) | 73.9 | -82.2% (inactive) | 93.3 | -0.425 (inactive) | -2.7e-05 (inactive) | 0.004 (inactive) | 11.7% (inactive) | 15% (inactive)
COc1ccc(-c2nc(CSCC(=O)NCc3ccc4c(c3)OCO4)c(C)o2)cc1OC | 477 | -3.3% (inactive) | 16.1% (inactive) | 104 | -83% (inactive) | 114 | -0.43 (inactive) | -5.4e-05 (inactive) | 0.00553 (inactive) | 9.89% (inactive) | 20.1% (inactive)
CCCOC(=O)CSc1nc(N)c(C#N)c(CC)c1C#N | 377 | 3.3% (inactive) | 18% (inactive) | 97.7 | -97.1% (inactive) | 113 | -0.532 (inactive) | -2.3e-05 (inactive) | 0.00456 (inactive) | -7.11% (inactive) | -13.9% (inactive)
O=C(NC1CCCCC1)N(Cc1ccccc1)Cc1ccco1 | 482 | 6.5% (inactive) | 0.2% (inactive) | 90.9 | -214% (inactive) | 128 | -0.4 (inactive) | 6.8e-05 (inactive) | 0.00512 (inactive) | -9.22% (inactive) | 11.3% (inactive)
CSc1ccccc1NC(=O)c1cnc2n(c1=O)CCS2 | 695 | -9.6% (inactive) | -2.5% (inactive) | 111 | -2.6% (inactive) | 112 | -0.401 (inactive) | 1e-05 (inactive) | 0.00535 (inactive) | 5.22% (inactive) | -12.4% (inactive)
CCCCCCC1/C(=N/O)CCC1C(=O)OC (stereo not drawn) | 656 | -7.7% (inactive) | 7.3% (inactive) | 91.2 | -54.1% (inactive) | 127 | -0.614 (inactive) | -8.9e-06 (inactive) | 0.00642 (inactive) | 0.917% (inactive) | 10.1% (inactive)
COc1cc2c(cc1OC)-c1nnc(-c3cccs3)n1C(C)(C)C2 | 814 | 1.2% (inactive) | -30.2% (inactive) | 106 | -58.9% (inactive) | 114 | -0.601 (inactive) | -1.8e-05 (inactive) | 0.00581 (inactive) | 6.77% (inactive) | 18.5% (inactive)
CN(C)c1ccc(NC(=O)c2cc3c(=O)n4ccccc4nc3n2C)cc1 | 216 | -10.7% (inactive) | 4.4% (inactive) | 89 | 52.4% (inactive) | 68.8 | -0.572 (inactive) | -3.5e-05 (inactive) | 0.00472 (inactive) | 1.6% (inactive) | -86.3% (inactive)
O=C(CSc1n[nH]c(-c2ccco2)n1)Nc1sc2c(c1C(=O)Nc1ccccc1)CCCC2 | 298 | -4.3% (inactive) | 3.5% (inactive) | 88.7 | -73.5% (inactive) | 91 | -0.447 (inactive) | -3.7e-05 (inactive) | 0.00332 (inactive) | 4.06% (inactive) | 21.7% (inactive)
CCOC(=O)c1[nH]c2ccccc2c1NC(=O)C(C)(C)C | 692 | -10.7% (inactive) | -8.7% (inactive) | 117 | -30.2% (inactive) | 105 | -0.586 (inactive) | -4.7e-05 (inactive) | 0.00597 (inactive) | 13.4% (inactive) | 45.1% (inactive)
COc1ccc(OC)c(C(=O)c2coc3ccc(O)c(CN4CCOCC4)c23)c1 | 282 | 2.9% (inactive) | -12.4% (inactive) | 120 | -28.2% (inactive) | 109 | -0.561 (inactive) | -9.1e-06 (inactive) | 0.00423 (inactive) | 6.31% (inactive) | 23% (inactive)
CC1=C(C(=O)OC(C)C)C(c2ccccn2)n2ncnc2N1 (stereo not drawn) | 751 | -0.6% (inactive) | -35.6% (inactive) | 79.5 | -75.2% (inactive) | 110 | -0.569 (inactive) | -3e-05 (inactive) | 0.00699 (inactive) | 0.999% (inactive) | 30.5% (inactive)
Cc1ccc(CSC2=NCCN2C(=O)c2ccco2)cc1 | 661 | 1.3% (inactive) | -14.6% (inactive) | 106 | -11.6% (inactive) | 115 | -0.613 (inactive) | -1.3e-05 (inactive) | 0.00684 (inactive) | -0.0387% (inactive) | 0.194% (inactive)
O=C(Cn1cnc2c(nnn2Cc2ccccc2)c1=O)c1ccc(Cl)cc1 | 561 | 8.2% (inactive) | -6.2% (inactive) | 86.3 | -22% (inactive) | 108 | -0.591 (inactive) | -4.2e-06 (inactive) | 0.00679 (inactive) | 11.9% (inactive) | 21.3% (inactive)
O=C(CCN1C(=O)COc2ccccc21)NCCN1CCN(c2cccc(Cl)c2)CC1 | 597 | -3.6% (inactive) | 0.2% (inactive) | 88.9 | -68.5% (inactive) | 112 | -0.602 (inactive) | -2.6e-06 (inactive) | 0.00502 (inactive) | 7.8% (inactive) | 7.33% (inactive)
CCC(c1nnnn1C(C)(C)C)N1CCN(C2CCCC2)CC1 (stereo not drawn) | 450 | 1.3% (inactive) | -7.5% (inactive) | 124 | -46.6% (inactive) | 128 | -0.634 (inactive) | -1.4e-05 (inactive) | 0.00353 (inactive) | 16.1% (inactive) | 9.37% (inactive)
COc1cccc(-c2cc(C(F)(F)F)n3ncc(C(=O)O)c3n2)c1 | 382 | -2.6% (inactive) | 13.4% (inactive) | 94.7 | -22.3% (inactive) | 73.7 | -0.576 (inactive) | -5.3e-05 (inactive) | 0.00328 (inactive) | 11% (inactive) | 20.4% (inactive)
Cc1cc(C)n(-c2nc(C)nc3sc4c(c23)CCC(C)C4)n1 (stereo not drawn) | 564 | -8.4% (inactive) | -2% (inactive) | 93.8 | -88% (inactive) | 121 | -0.465 (inactive) | 5.5e-06 (inactive) | 0.00248 (inactive) | -1.01% (inactive) | 32.1% (inactive)
